According to PubChem BioAssay (EPA / NIEHS):
Activity calls are given as the source filed them. Rule for the calls: active = hit-call score of the fitted dose curve at least 0.9, where 1 is the maximum; inactive = score below 0.9.

Columns and labels:
[1] = ATG_ISRE_CIS: Attagene CIS-FACTORIAL HepG2 Assay for human Interferon Regulatory Factor 1 (IRF1) binding to an Interferon-Stimulated Response Element (ISRE) (AID 2282948); conditions: HepG2 ISRE cis-reporter (Attagene), mRNA transcription readout; actives raise or lower the signal
Outline: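 Quantitation relies on labelled RT-PCR fragments separated by capillary electrophoresis. Human HepG2 cells bearing cis-promoter reporter constructs were treated 24 h; DMSO served as baseline for bidirectional fitting.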

[2] = ATG_M_06_CIS: Attagene CIS-FACTORIAL HepG2 Assay for M06 Transcription Factor (Internal Marker) (AID 2282950); conditions: HepG2 Attagene CIS-FACTORIAL M06 internal marker reporter; actives raise or lower the signal
Outline: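 HepG2 cells transiently transfected with cis-regulated multiple reporter transcription units were exposed to chemical for 24 h; reporter mRNA was quantified by RT-PCR, 6-FAM primer labelling, HpaI digestion and capillary electrophoresis, fitted bidirectionally against DMSO.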

[3] = biological target: Hypoxia-inducible factor 1-alpha (Homo sapiens) (UniProt Q16665); assay: ATG_HIF1a_CIS: Attagene CIS-FACTORIAL HepG2 Assay for human Hypoxia Inducible Factor 1 (HIF1A) (AID 2282951); conditions: HepG2 Attagene cis-factorial HIF1a reporter transcription; actives raise or lower the signal
Hypoxia-inducible factor 1-alpha (Homo sapiens), sequence (Q16665 whole entry, looked up): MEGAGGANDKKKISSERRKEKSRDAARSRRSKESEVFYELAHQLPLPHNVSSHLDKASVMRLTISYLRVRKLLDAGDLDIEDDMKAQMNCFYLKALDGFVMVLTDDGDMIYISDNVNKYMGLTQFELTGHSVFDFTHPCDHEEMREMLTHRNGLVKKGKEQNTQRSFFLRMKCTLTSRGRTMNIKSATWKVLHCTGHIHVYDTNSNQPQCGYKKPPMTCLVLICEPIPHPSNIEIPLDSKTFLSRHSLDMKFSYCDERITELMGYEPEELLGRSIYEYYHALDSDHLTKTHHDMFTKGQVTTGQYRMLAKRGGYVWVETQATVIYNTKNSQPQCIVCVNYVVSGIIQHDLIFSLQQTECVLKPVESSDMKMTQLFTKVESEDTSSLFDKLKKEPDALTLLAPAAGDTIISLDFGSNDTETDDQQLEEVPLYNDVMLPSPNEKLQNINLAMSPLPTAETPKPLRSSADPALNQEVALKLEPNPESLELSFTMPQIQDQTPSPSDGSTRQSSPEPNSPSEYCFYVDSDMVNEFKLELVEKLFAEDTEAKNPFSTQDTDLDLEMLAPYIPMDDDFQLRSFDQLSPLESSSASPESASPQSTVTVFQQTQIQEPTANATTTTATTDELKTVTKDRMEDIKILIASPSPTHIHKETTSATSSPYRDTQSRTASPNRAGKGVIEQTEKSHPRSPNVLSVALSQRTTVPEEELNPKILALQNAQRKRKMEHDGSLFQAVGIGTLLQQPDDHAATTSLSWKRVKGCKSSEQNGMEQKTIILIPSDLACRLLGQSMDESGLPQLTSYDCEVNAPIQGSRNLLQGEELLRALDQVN
Outline: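 Activity is fitted in both directions relative to DMSO. Reporter transcripts are read by RT-PCR, fluorescent primer extension and capillary electrophoresis after 24 h chemical treatment. The cells are HepG2 carrying transiently transfected cis-element-driven reporter units responding to endogenous factors.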

[4] = biological target: Hepatocyte nuclear factor 6 (Homo sapiens) (UniProt Q9UBC0); assay: ATG_HNF6_CIS: Attagene CIS-FACTORIAL HepG2 Assay for human Hepatocyte Nuclear Factor 6 (HNF6) (AID 2282952); conditions: HepG2 Attagene cis-factorial HNF6 reporter transcription; actives raise or lower the signal
Hepatocyte nuclear factor 6 (Homo sapiens), sequence (Q9UBC0 whole entry, looked up, the tested form may be a part): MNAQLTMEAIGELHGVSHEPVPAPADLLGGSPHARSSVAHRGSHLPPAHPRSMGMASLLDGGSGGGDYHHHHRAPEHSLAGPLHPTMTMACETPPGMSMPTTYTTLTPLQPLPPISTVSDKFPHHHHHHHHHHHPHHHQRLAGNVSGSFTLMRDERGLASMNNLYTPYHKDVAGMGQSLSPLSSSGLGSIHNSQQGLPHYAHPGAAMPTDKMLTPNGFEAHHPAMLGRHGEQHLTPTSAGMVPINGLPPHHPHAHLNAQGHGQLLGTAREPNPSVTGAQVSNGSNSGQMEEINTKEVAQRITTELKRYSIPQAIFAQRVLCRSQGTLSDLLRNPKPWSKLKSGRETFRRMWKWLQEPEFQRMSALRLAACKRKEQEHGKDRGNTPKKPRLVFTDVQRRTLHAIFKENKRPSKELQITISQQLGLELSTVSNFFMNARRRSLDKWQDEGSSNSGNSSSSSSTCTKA
Outline: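 HepG2 cells transiently transfected with cis-element-driven multiplexed reporter units measuring endogenous transcription factor activity. After 24 h exposure, reporter mRNA quantified by RT-PCR, FAM-labelled fragments and capillary electrophoresis; bidirectional fitting versus DMSO.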

[5] = biological target: Heat shock factor protein 1 (Homo sapiens) (UniProt Q00613); assay: ATG_HSE_CIS: Attagene CIS-FACTORIAL HepG2 Assay for human Heat Shock Transcription Factor 1 (HSE) (AID 2282953); conditions: HepG2 HSE cis-reporter, Attagene RNA transcription; actives raise or lower the signal
Heat shock factor protein 1 (Homo sapiens), sequence (Q00613 whole entry, looked up): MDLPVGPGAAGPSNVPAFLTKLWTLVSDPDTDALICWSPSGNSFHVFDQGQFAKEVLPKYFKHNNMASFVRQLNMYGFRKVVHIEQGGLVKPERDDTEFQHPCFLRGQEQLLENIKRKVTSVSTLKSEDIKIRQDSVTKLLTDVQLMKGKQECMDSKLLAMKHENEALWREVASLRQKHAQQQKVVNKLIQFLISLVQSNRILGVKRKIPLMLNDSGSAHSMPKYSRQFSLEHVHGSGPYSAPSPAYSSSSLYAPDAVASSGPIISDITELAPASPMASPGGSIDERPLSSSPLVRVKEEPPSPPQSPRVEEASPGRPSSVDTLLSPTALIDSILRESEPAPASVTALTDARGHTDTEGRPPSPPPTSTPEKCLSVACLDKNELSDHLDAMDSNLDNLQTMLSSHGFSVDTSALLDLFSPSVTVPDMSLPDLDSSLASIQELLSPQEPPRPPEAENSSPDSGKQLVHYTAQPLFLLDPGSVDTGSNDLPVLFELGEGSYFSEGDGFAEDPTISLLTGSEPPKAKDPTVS
Outline: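 HepG2 cells transiently transfected with multiple reporter transcription units under cis-regulatory promoter control, measuring endogenous transcription factor activity. After 24 h chemical exposure, reporter mRNA quantified by RT-PCR, fluorescent labelling, HpaI digestion and capillary electrophoresis; bidirectional fit versus DMSO.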

[6] = ATG_MRE_CIS: Attagene CIS-FACTORIAL HepG2 Assay for human Metal Responsive Element (MRE) (AID 2282954); conditions: HepG2 MRE cis-reporter transcription, Attagene multiplex; actives raise or lower the signal
Outline: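 Transient MRTU transfection of HepG2 (FuGene 6); 24 h dosing; total RNA → oligo(dT) RT, PCR, 6-FAM primer extension, HpaI cut, CE. Bidirectional fit vs DMSO.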

[7] = ATG_M_32_CIS: Attagene CIS-FACTORIAL HepG2 Assay for M32 Transcription Factor (Internal Marker) (AID 2282949); conditions: HepG2 Attagene cis-factorial M32 reporter, mRNA; actives raise or lower the signal;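 note: background control marker of the multiplexed CIS panel rather than a real target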
Outline: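 Fluorescent capillary electrophoresis peaks of HpaI-digested, FAM-labelled RT-PCR reporter products give the signal. Source: transiently transfected human liver HepG2 cells, 24 h after chemical dosing; bidirectional fitting against DMSO.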

[8] = ATG_PBREM_CIS: Attagene CIS-FACTORIAL HepG2 Assay for human Phenobarbital-responsive Enhancer Module (PBREM) (AID 2282955); conditions: HepG2 PBREM cis-reporter, Attagene multiplexed transcription; actives raise or lower the signal
Outline: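 Endogenous transcription factor activity was read from reporter transcripts in transiently transfected human HepG2 liver cells after 24 h dosing. RT-PCR products were fluorescently labelled, HpaI-cut and sized by capillary electrophoresis; activity fitted bidirectionally against DMSO baseline.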

Measured: AC50

O=C1C(c2[nH]c3ccc(S(=O)(=O)O)cc3c2O)=Nc2ccc(S(=O)(=O)O)cc21
not listed: [7] | [8]
inactive: all other assays above

CCCC(=O)OCCC(C)CCC=C(C)C (stereo not given)
active: [4] 180 µM
not listed: [3]
inactive: all other assays above

O=C[C@@H](O)[C@H](O)[C@H](O)CO
not listed: [3]
inactive: all other assays above

CCC(=O)OCCC(C)CCC=C(C)C (stereo not given)
not listed: [3]
inactive: all other assays above

COc1ccc(NC(=O)CC(C)=O)cc1
inactive: all assays above

CC1(CO)CN(c2ccccc2)NC1=O (stereo not given)
not listed: [7]
inactive: all other assays above

CCCCCC(CO)CCC (stereo not given)
not listed: [1] | [8]
inactive: all other assays above

O=C[C@H](O)[C@H](O)[C@H](O)CO
not listed: [1]
inactive: all other assays above

OCCCCCO
not listed: [6] | [7]
inactive: all other assays above

CCCCOCCOCCOCCOCCO
not listed: [7] | [8]
inactive: all other assays above

NCCCCCCN
inactive: [1] | [7] | [2] | [4] | [5]

NCCNCCN
not listed: [7]
inactive: all other assays above

CC(C)=CCCC(C)=CCCC(C)=CCO
not listed: [7]
inactive: all other assays above

CNC[C@H](O)c1cccc(O)c1
not listed: [5] | [7]
inactive: all other assays above

OCCOc1cccc(OCCO)c1
inactive: [2] | [4] | [6] | [8]

C=C(C)C(=O)O[C@H]1C[C@@H]2CC[C@@]1(C)C2(C)C
active: [3] 73.3 µM
not listed: [1] | [8]
inactive: all other assays above

C=C(C)[C@@H]1CCC2=CC(=O)C[C@@H](C)[C@]2(C)C1
not listed: [1] | [8]
inactive: all other assays above

O=CCCc1ccccc1
not listed: [5] | [8]
inactive: all other assays above

O=S(=O)(O)NC1CCCCC1
not listed: [1] | [5]
inactive: all other assays above

O=C(O)COCCN1CCN(C(c2ccccc2)c2ccc(Cl)cc2)CC1 (stereo not given)
inactive: [1] | [7] | [2] | [5] | [8]

COC(C)CCO (stereo not given)
not listed: [7]
inactive: all other assays above

CCN(CC)CCOC(=O)c1ccc(N)cc1
not listed: [3]
inactive: all other assays above

O=C(O)CCCCCCCC(=O)O
not listed: [3]
inactive: all other assays above

CC(CN1c2ccccc2Sc2ccccc21)N(C)C (stereo not given)
active: [6] 40.7 µM
not listed: [3]
inactive: all other assays above

C=C(C)C1CCC(C)CC1O (stereo not given)
not listed: [7] | [8]
inactive: all other assays above

C=O
not listed: [7]
inactive: all other assays above

CCCCNC(=O)NS(=O)(=O)c1ccc(N)cc1
not listed: [3]
inactive: all other assays above

CC[Si](OC(C)=O)(OC(C)=O)OC(C)=O
active: [8] 18.7 µM
not listed: [5]
inactive: all other assays above

CC(C)[C@H]1CC[C@@H](C)CC1=O
not listed: [3] | [8]
inactive: all other assays above

CC1(C)OC[C@@H]2O[C@@]3(C(=O)O)OC(C)(C)O[C@H]3[C@@H]2O1
not listed: [5]
inactive: all other assays above

Cc1ccc(S)cc1
active: [1] 35.3 µM | [4] 100 µM | [5] 161 µM
not listed: [3]
inactive: all other assays above

CCCCCNCCCCC
not listed: [6]
inactive: all other assays above

O=c1[nH]c(=O)n([C@H]2CCCO2)cc1F
not listed: [1]
inactive: all other assays above

O=C(COc1ccc(Cl)cc1)N1CCN(Cc2ccc3c(c2)OCO3)CC1
active: [3] 19.8 µM | [6] 74.6 µM
inactive: [7] | [2] | [4] | [8]
